Most compounds without a hit are left out; they make up all but 8% or so of the library.
MARV entry inh – inhibitors of Marburg virus binding or cell entry. Marburg virus pseudotyped entry inhibition, cell reporter. Potency, µM (top dose mostly 37.8 µM), without a hit: top-dose activity change, negative = inhibition, most hits filed as inhibitors. hit rate 1.8% among 300,000. AID 540276; calls by dose curve; tested in HEK293 cells; also: potency is read from the fitted curve at half-maximal effect; % is scaled to controls: 0 for no effect and ±100 for the full control effect
LASV entry inh – blocks Lassa virus binding to or entry into cells. Potency, µM (highest dose often 37.9 µM), for the others: at the top dose activity change, negative = inhibition, hits mostly inhibitors. Lassa virus pseudotype entry inhibition, cell reporter. hit rate 1.2% among 300,000; calls by dose curve; tested in HEK293 cells; also: potency is read from the fitted curve at half-maximal effect; % is scaled to controls: 0 for no effect and ±100 for the full control effect; nearly all actives have a fitted effect of over 50% in size
HCV inh – inhibitors of hepatitis C virus infection. Huh7.5.1 HCVcc-Cre infection, luciferase reporter, 44 h. Potency, µM (series often up to 41.8 µM), without a hit: top-dose activity change, negative = inhibition, hits mostly inhibitors. hit rate 3.4% among 340,000. AID 651820; active = well fitted inhibition curve with a large enough effect; inconclusive = small, poorly fitted or top-dose-only effect, or another doubt; inactive = no such curve, though single readings can be large or run the other way; also: potency is read from the fitted curve at half-maximal effect; % is scaled to controls: 0 for no effect and ±100 for the full control effect
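Compounds are dispensed onto cells plated 4 h earlier at 1,000 per well, with HCVcc-Cre virus (about 0.5 moi) added next. Following 44 h of culture, luminescent signal is measured for 15 sec after 15 min with substrate at room temperature.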
SARS PLpro yeast – blocks SARS-CoV papain-like protease in a yeast assay. S. cerevisiae expressing SARS-CoV PLpro, growth rescue. AID 485353. hit rate 0.19% among 330,000. Potency, µM (highest dose often 32.9 µM), inactives show at the highest dose activity, positive = growth rescue, usual class: activators; calls by dose curve; also: potency is read from the fitted curve at half-maximal effect; 0% is about no effect; nearly all actives have a fitted effect of over 55% in size
FMDV inh – foot and mouth disease virus antiviral activity; FMDV antiviral cell-based qHTS; Potency, µM (titrated, usually from 57.9 µM), without a hit: at the top dose activity change, negative = inhibition, hits mostly inhibitors; hit rate 1.2% among 410,000; AID 1159524; calls by dose curve; tested in HEK293T cells; also: read-out not given here; potency is read from the fitted curve at half-maximal effect; % is scaled to controls: 0 for no effect and ±100 for the full control effect; nearly all actives have a fitted effect of over 45% in size
HCMV antiviral – inhibitors of human cytomegalovirus; activity change, negative = inhibition, % at 57.5 µM; hit rate 4.5% among 410,000; HFF cells, HCMV-luciferase reporter, 72 h; active compounds read low; in the data active = activity change below about -60%; inconclusive = no clear call, values can overlap the other calls; inactive = above about -39%; also: % is scaled to controls: 0 for no effect and ±100 for the full control effect
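Compounds were evaluated in HFFs infected with an HCMV luciferase reporter virus (MOI 1 PFU/cell). Luciferase in lysates collected 72 h post infection served as the replication measure.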
The depositor's hits bear a star; [ ] = remark or other dose.

Screening CCN(CC)CC(=O)Nc1ccc2c(c1)Nc1ccccc1CC2 returned MARV entry inh inconclusive, LASV entry inh -14%, HCV inh 13µM*, SARS PLpro yeast -8%, FMDV inh 4% and HCMV antiviral 78.
Cc1ccc(NC(=O)CCCc2c[nH]c3ccccc23)nc1 was read as HCV inh -22%, SARS PLpro yeast -1%, FMDV inh 4% and HCMV antiviral -98*.
CCCCCCCC(=O)N/N=C(\C)c1ccc(O)cc1O was read as MARV entry inh 3%, LASV entry inh inconclusive, HCV inh -24%, SARS PLpro yeast -5%, FMDV inh -25% and HCMV antiviral -70*.
Screening CCC(C)Nc1nc(N)c([N+](=O)[O-])c(Nc2cc(OC)ccc2OC)n1 (stereo not given) returned MARV entry inh inconclusive, LASV entry inh inconclusive, HCV inh inconclusive, SARS PLpro yeast -2%, FMDV inh inconclusive and HCMV antiviral inconclusive.
Screening CCn1c2ccccc2c2cc(/C=N/NC(=O)c3ccccc3C)ccc21 returned MARV entry inh inconclusive, LASV entry inh inconclusive, HCV inh 5.6µM*, SARS PLpro yeast -36%, FMDV inh -9% and HCMV antiviral -23.
For CSCCC(NC(=O)c1ccccc1)C(=O)N1CC=C(c2ccccc2)CC1 (stereo not given) the results were MARV entry inh inconclusive, LASV entry inh 11µM*, HCV inh inconclusive, SARS PLpro yeast 0%, FMDV inh 9% and HCMV antiviral -24.
`O=C(CCn1c(=O)[nH]c2ccccc2c1=O)N1CCN(c2cccc(C(F)(F)F)c2)CC1` gave MARV entry inh inconclusive, LASV entry inh -4%, HCV inh 9%, SARS PLpro yeast 3%, FMDV inh inconclusive and HCMV antiviral 34.
For COc1ccc(CNC(=O)c2cc3c(=O)n(C)c4ccccc4c3n2C)cc1 the results were MARV entry inh 2%[46.1 µM], LASV entry inh -10%[46.1 µM], FMDV inh -2% and HCMV antiviral 2.
CCC(c1nnnn1C1CCCCC1)N(Cc1ccco1)Cc1cc2ccc(OC)cc2[nH]c1=O (stereo not given) was read as MARV entry inh inconclusive, LASV entry inh inconclusive, HCV inh 3.5µM*, SARS PLpro yeast -1%, FMDV inh inconclusive and HCMV antiviral inconclusive.
`Cc1ccc(CNC(=O)c2cc3sccc3n2Cc2ccc(Cl)cc2)cc1` gave MARV entry inh -16%[46.1 µM], LASV entry inh 3%[46.1 µM] and FMDV inh -8%.
Screening CCCCN1C(=O)/C(=C/C=C2\N(C)c3ccccc3C2(C)C)SC1=S returned MARV entry inh -1% and SARS PLpro yeast -6%.
CCOC(=O)c1c(-c2ccc(F)cc2)csc1NC(=O)C1CCCO1 (stereo not given) was read as MARV entry inh -28%[46.1 µM], LASV entry inh -21%, HCV inh -16%, SARS PLpro yeast -2%, FMDV inh -27% and HCMV antiviral -60*.
For COc1ccc(CC(=O)NCCc2sc(-c3ccc(Cl)cc3)nc2C)cc1OC the results were LASV entry inh -12%[46.1 µM], FMDV inh 0% and HCMV antiviral -1.
Screening CCc1ccc(C2c3c(-c4ccccc4O)n[nH]c3C(=O)N2Cc2cccnc2)cc1 (stereo not given) returned MARV entry inh -3%[46.1 µM], LASV entry inh inconclusive, FMDV inh -30% and HCMV antiviral 2.
`CCOC(=O)c1sc(N2C(=O)c3oc4cc(C)c(C)cc4c(=O)c3C2c2ccc(C)cc2)nc1C` (stereo not given) gave MARV entry inh 20%[46.1 µM], LASV entry inh -1%[46.1 µM], FMDV inh -6% and HCMV antiviral -111*.
For Cc1ccccc1C(=O)Nc1nnc(S(=O)(=O)N2CCc3ccccc32)s1 the results were LASV entry inh 6%[46.1 µM], FMDV inh -18% and HCMV antiviral 32.
Screening CCCc1cc2c(=O)c(-c3ccc4c(c3)OCCO4)coc2cc1OC(=O)c1ccco1 returned MARV entry inh inconclusive, LASV entry inh -26%, HCV inh -1%, SARS PLpro yeast -3%, FMDV inh 55% and HCMV antiviral 34.
CCCc1cc(=O)oc2c3c(cc(OCC(=O)NCc4ccccn4)c12)OC(C)(C)CC3 was read as HCV inh 10µM*, SARS PLpro yeast 3%, FMDV inh -26% and HCMV antiviral inconclusive.
For Cc1ccc2c(c1)sc[n+]2Cc1ccccc1 the results were MARV entry inh inconclusive, LASV entry inh 14%, HCV inh 10µM*, SARS PLpro yeast -13%, FMDV inh 36% and HCMV antiviral 29.
Screening COc1ccc(NC(=O)c2cc3c(=O)n(Cc4cccnc4)ccc3nc2C)c(OC)c1 returned LASV entry inh 22%[46.1 µM], FMDV inh -18% and HCMV antiviral -5.
For C#CC[C@@]1(C(=O)OC)C=C[C@@H](C)[C@H](c2ccccc2Br)N1C(=O)C(F)(F)F the results were MARV entry inh -2%[14.2 µM].
For CN(C)CCN(Cc1ccco1)C(=O)c1cc2c(Cl)nc3ccccc3c2s1 the results were MARV entry inh 15µM*, LASV entry inh 0%, HCV inh 10µM*, SARS PLpro yeast 0%, FMDV inh -28% and HCMV antiviral inconclusive.
O=C(NCC1COc2ccccc2O1)c1ccc(F)c(S(=O)(=O)N2CCOCC2)c1 (stereo not given) was read as MARV entry inh -7%, LASV entry inh 5%, HCV inh -2%, SARS PLpro yeast -2%, FMDV inh -7% and HCMV antiviral -13.
For CCOC(=O)c1nn(-c2ccc(Cl)cc2)c(C)cc1=O the results were HCV inh 10%, SARS PLpro yeast 1%, FMDV inh -10% and HCMV antiviral -73*.
Clc1ccc(-n2ncc3c(NCCCn4ccnc4)ncnc32)cc1 was read as MARV entry inh inconclusive, LASV entry inh inconclusive, HCV inh 11µM*, SARS PLpro yeast -12%, FMDV inh 31% and HCMV antiviral 41.
`Cc1ccccc1[C@@]1(C)ON(c2ccccc2C(F)(F)F)C1=O` gave HCV inh inconclusive, SARS PLpro yeast -20%, FMDV inh inconclusive and HCMV antiviral -11.
Screening Cc1cccc(N2CCN(S(=O)(=O)c3c(C(=O)N4CCC(C)CC4)c(C)n(C)c3C)CC2)c1C returned LASV entry inh inconclusive, FMDV inh -13% and HCMV antiviral 1.
Screening c1ccc(Nc2nc(Nc3ccccc3)nc(N3CCNCC3)n2)cc1 returned MARV entry inh 6.3µM*, LASV entry inh -18%[46.1 µM], HCV inh -26%, SARS PLpro yeast 3%, FMDV inh -8% and HCMV antiviral 29.
`Cc1ccc(-c2nn(-c3ccccc3)cc2C(=O)O)o1` gave SARS PLpro yeast 0%.

Assay outcomes: PubChem BioAssay, National Center for Advancing Translational Sciences (NCATS)
